The results in this text go back to PubChem BioAssay.

The term viability denotes a read-out of living cells in per cent, often relative to untreated cells.

Each structure is given as a SMILES string.

The nature of the assay: reversal of MRP1-mediated doxorubicin resistance, pilot screen, H69AR cells, doxorubicin co-treatment (AID 601). The note with it: H69AR cells, CellTiter-Glo, 72 h; compound alone cytotoxicity; at 10 µM.
With `CC1CC(C)CN(CCCNC(=O)c2ccc3c(c2)NC(=O)C(N2CCCCC2)S3)C1` (configuration not stated), the viability came to 87.8%. To `Cc1cc(NC(=O)C2CCCC2)nc2c1c(=O)oc1ccccc12` belongs 62.8%; to `Cc1cccc(NC(=O)CN(C)S(=O)(=O)c2ccccc2)n1`, 95.2%; to `O=C1c2ccccc2C(=O)N1CCCCN1CCN(CCCCN2C(=O)c3ccccc3C2=O)CC1`, 97.5%. To `CCOC(=O)c1sc(NS(=O)(=O)c2ccc(NC(C)=O)cc2)nc1C` belongs 96%; to `O=C(NCc1ccc(F)cc1)c1cc(-c2ccco2)on1`, 92.5%; to `COc1cccc(C(=O)Nc2cccc(C(=O)N3CCOCC3)c2)c1`, 90.1%. To `Cc1nc(SCC(=O)c2c[nH]c3ccccc23)n[nH]1` belongs 95.9%; to `CCOC(=O)C1CCN(S(=O)(=O)c2cccc(-c3csc(C)n3)c2)CC1`, 90.4%; to `COc1ccc2c(c1)CCc1c(C(=O)N3CC4(C)CC3CC(C)(C)C4)noc1-2` (configuration not stated), 75.1%. For the molecule `C=CCn1c(SCc2cc(=O)n3ccsc3n2)nnc1C1CCCCC1`, the viability was found to be 96.7%. To `CCOC(=O)C1C(=O)NC(SCC(=O)Nc2nccs2)=C(C#N)C1c1ccccc1OCC` (configuration not stated) belongs 71.3%; to `Cc1ccc(-c2nc(-c3cccnc3)no2)c(C)c1`, 90.1%. To `COC(=O)c1[nH]c(C)c(/C(O)=C2\C(=O)C(=O)N(CCCN3CCOCC3)C2c2ccccn2)c1C` (configuration not stated) belongs 104%. Consider `CCOc1ccccc1NC(=O)CCSc1nc2n[nH]c(C)c2c(=N)n1-c1ccccc1Cl`, for which the viability was found to be 16.9%. To `CC(=O)c1cc(-c2ccccc2)n(CC(=O)N2CCN(C3CCCC3)CC2)c1C` belongs 80.5%; to `O=c1ccn(Cc2ccccc2Cl)cc1`, 88.2%.
